Source: PubChem BioAssay (NCATS)
Inconclusive results are not listed. The source made the active and inactive calls. Calls come from the whole dose curve; as a rule, active = well fitted cell-killing curve with a large enough effect; inconclusive = small, poorly fitted or top-dose-only effect, or effect the other way; inactive = flat fitted curve, though single readings scatter. Where a SMILES comes first, the peptide text is derived from it.

Key:
Assay in all cases: Primary qHTS to identify gynecologic anti-cancer compounds using libraries of approved drugs and bioactive compounds (AID 1345084); note: nearly all actives have a fitted effect of over 55% in size
Conditions in all cases: Gynecologic cancer cell panel viability, ATPlite luminescence, 48 h; series mostly up to 57.5 µM
OV90 = tested on: OV90
Summary of the method: (§1)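 In this quantitative HTS, cell killing is estimated from loss of ATP-dependent luciferase light. Cells see five compound concentrations over a 48 h exposure.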

PA-1 = tested on: PA-1
Summary of the method: as §1

SKOV3 = tested on: SKOV3
Summary of the method: as §1

Tov-21-G = tested on: Tov-21-G
Summary of the method: as §1

Tov112D = tested on: Tov112D
Summary of the method: as §1
% is set by controls: 0 for no effect and ±100 for the full control effect.

COc1ccc(CCc2nc3cc(-c4c(C)noc4C)ccc3n2C[C@H](C)N2CCOCC2)cc1Cl
inactive: Potency (OV90) | Potency (PA-1) | Potency (SKOV3) | Potency (Tov-21-G) | Potency (Tov112D)

CC(C)=CC1C[C@](C)(O)[C@@H]2[C@H]3CCC4[C@@]5(C)CC[C@H](O[C@@H]6OC[C@H](O)[C@H](O[C@@H]7O[C@H](CO[C@@H]8O[C@H](CO)[C@@H](O)[C@H](O)[C@H]8O)[C@@H](O)[C@H](O)[C@H]7O)[C@H]6O[C@@H]6O[C@@H](C)[C@H](O)[C@@H](O)[C@H]6O)C(C)(C)[C@@H]5CC[C@@]4(C)[C@@]34CO[C@@]2(C4)O1 (stereo not given in full)
inactive: activity change, negative = cytotoxicity (OV90) 5% [at 11.6 µM] | activity change, negative = cytotoxicity (PA-1) 0.967% [at 11.6 µM] | activity change, negative = cytotoxicity (SKOV3) 2.44% [at 11.6 µM] | activity change, negative = cytotoxicity (Tov-21-G) 9.39% [at 11.6 µM] | activity change, negative = cytotoxicity (Tov112D) 6.5% [at 11.6 µM]

CC(C)C1CCC(C(=O)N[C@@H](Cc2ccccc2)C(=O)O)CC1 (stereo not given in full)
inactive: Potency (OV90) | Potency (PA-1) | Potency (SKOV3) | Potency (Tov-21-G) | Potency (Tov112D)

CN1CCc2cc(Cl)c(O)cc2[C@@H](c2cccc3c2OCC3)C1
inactive: Potency (OV90) | Potency (PA-1) | Potency (SKOV3) | Potency (Tov-21-G) | Potency (Tov112D)

CC1=CCC(O)C2(C)CCC3C(C)C(=O)OC3C12 (stereo not given)
inactive: Potency (OV90) | Potency (PA-1) | Potency (SKOV3) | Potency (Tov-21-G) | Potency (Tov112D)

CC1(C)CCC[C@]2(C)C1CC=C(CO)[C@H]2CC/C(=C/CO)CO (stereo not given in full)
inactive: Potency (OV90) | Potency (PA-1) | Potency (SKOV3) | Potency (Tov-21-G) | Potency (Tov112D)

CC(=O)NC(Cc1ccccc1)C(=O)NC(C(=O)O)C(C)C (stereo not drawn) (Ac-Phe-Val-OH; configuration not given here)
inactive: Potency (OV90) | Potency (PA-1) | Potency (SKOV3) | Potency (Tov-21-G) | Potency (Tov112D)

CCC(=O)OCC(=O)[C@@]1(OC(=O)CC)[C@@H](C)C[C@H]2[C@@H]3CCC4=CC(=O)C=C[C@]4(C)[C@@]3(F)[C@@H](O)C[C@@]21C
inactive: Potency (OV90) | Potency (PA-1) | Potency (SKOV3) | Potency (Tov-21-G) | Potency (Tov112D)

COc1cc(/C=C/C(=O)O[C@@H]2C[C@](O)(C(=O)O)C[C@@H](O)[C@H]2O)ccc1O
inactive: Potency (OV90) | Potency (PA-1) | Potency (SKOV3) | Potency (Tov-21-G) | Potency (Tov112D)

CC[C@H]1OC(=O)[C@H](C)C(=O)[C@H](C)[C@@H](OC2O[C@H](C)C[C@H](N(C)C)[C@H]2O)[C@@H](C)C[C@@H](C)C(=O)/C=C/[C@]1(C)O (stereo not given in full)
inactive: Potency (OV90) | Potency (PA-1) | Potency (SKOV3) | Potency (Tov-21-G) | Potency (Tov112D)

CC(C)[C@@](O)(c1ccc2cc(OC(F)F)c(OC(F)F)cc2c1)c1cn[nH]n1
inactive: Potency (OV90) | Potency (PA-1) | Potency (SKOV3) | Potency (Tov-21-G) | Potency (Tov112D)

COC(=O)[C@@H](NC(=O)[C@H](CC(C)C)NC(=O)N(Cc1ccccc1)C[C@@H](O)[C@H](Cc1ccccc1)NC(=O)OC(C)(C)C)C(C)C
inactive: activity change, negative = cytotoxicity (OV90) -5.58% [at 11.6 µM] | activity change, negative = cytotoxicity (PA-1) 4.66% [at 11.6 µM] | activity change, negative = cytotoxicity (SKOV3) 21.9% [at 11.6 µM] | activity change, negative = cytotoxicity (Tov-21-G) -1.16% [at 11.6 µM] | activity change, negative = cytotoxicity (Tov112D) 11% [at 11.6 µM]

COc1c2c(c(C)c3c1C(=O)OC3)OC1(C)CC(O)C34OC(OC)(CCC3(C)C1C2)OC4(C)CO (stereo not given)
inactive: Potency (OV90) | Potency (PA-1) | Potency (SKOV3) | Potency (Tov-21-G) | Potency (Tov112D)

C[C@]1(OC(=O)/C=C/c2ccc(O)cc2)C[C@@H](O)[C@]2(O)C=CO[C@@H](O[C@@H]3O[C@H](CO)[C@@H](O)[C@H](O)[C@H]3O)C12 (stereo not given in full)
inactive: Potency (OV90) | Potency (PA-1) | Potency (SKOV3) | Potency (Tov-21-G) | Potency (Tov112D)

COCC1OC(OC(C)(C)C2CCC3(C)C=C(C4CCC5C4(C)CC(O)C4OC(C(C)(C)O)CCC45C)CCC3O2)C(NC(C)=O)C(O)C1O (stereo not given)
inactive: Potency (OV90) | Potency (PA-1) | Potency (SKOV3) | Potency (Tov-21-G) | Potency (Tov112D)

CC1OC(OC2C(OC3C(O[C@H]4CC[C@@]5(C)C(CC[C@]6(C)C5CC=C5C7CC(C)(C)CC(O)[C@]7(C)CC[C@]56C)C4(C)C)OC(C(=O)O)C(O)C3O)OCC(O)C2O)C(O)C(O)C1O (stereo not given in full)
inactive: activity change, negative = cytotoxicity (OV90) 9.07% [at 11.6 µM] | activity change, negative = cytotoxicity (PA-1) 30% [at 11.6 µM] | activity change, negative = cytotoxicity (SKOV3) 7.87% [at 11.6 µM] | activity change, negative = cytotoxicity (Tov-21-G) 6.64% [at 11.6 µM] | activity change, negative = cytotoxicity (Tov112D) 1.05% [at 11.6 µM]

CC(=O)O[C@@H]1C[C@@H](C)[C@](O)(CCC2=CC(=O)OC2)[C@@]2(C)CCCC(C)(C)C12 (stereo not given in full)
inactive: Potency (OV90) | Potency (PA-1) | Potency (SKOV3) | Potency (Tov-21-G) | Potency (Tov112D)

CC(O)C1CCC2C3CCC4CC(OC5OC(C(=O)O)C(O)C(O)C5O)CCC4(C)C3CCC12C (stereo not given)
inactive: Potency (OV90) | Potency (PA-1) | Potency (SKOV3) | Potency (Tov-21-G) | Potency (Tov112D)

CCC(CC)CC1(C(=O)Nc2ccccc2SC(=O)C(C)C)CCCCC1
inactive: Potency (OV90) | Potency (PA-1) | Potency (SKOV3) | Potency (Tov-21-G) | Potency (Tov112D)
